Assay results reported in PubChem BioAssay AID1159580 (chemical genetic matrix, 2015).
Screen size: about 5,500 compounds; about 2,000 (36%) were called active. Roughly 18% stayed inconclusive and do not appear here. No stated cut-off is given here; in the data, active means normalized growth mostly below about 0.91 (no sharp cut-off); inconclusive means no clear call, values can overlap the other calls; inactive means mostly above about 0.92. The list shows a part of the results.

Assay: chemical genetic growth profiling, strain panel (AID 1159580);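 further: tested at 20 µM; growth read once vehicle control cultures reached saturation at 30 °C; 1 = growth at the plate median or of vehicle wells; lower values mean less growth of the strain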
Details: S. cerevisiae deletion strains, growth OD

Measured: normalized growth

CC(=O)c1cc(CC=C(C)C)c(O)c(CC=C(C)C)c1
active: locus YBR021W, strain FUR4, active compounds read low 1.42 [resistant] | locus YDR162C, strain NBP2, active compounds read low 0.665 | locus YHR030C, strain SLT2, active compounds read low 0.878
inactive: locus YAL013W, strain DEP1, active compounds read low 0.924 | locus YAL021C, strain ccr4, active compounds read low 1 | locus YAL026C, strain drs2, active compounds read low 1.01 | locus YAL030W, strain snc1, active compounds read low 1.01 | locus YBL061C, strain skt5, active compounds read low 1 | locus YBR009C, strain hhf1, active compounds read low 1 | locus YBR023C, strain chs3, active compounds read low 1 | locus YBR171W, strain sec66, active compounds read low 1.01 | locus YBR229C, strain ROT2, active compounds read low 0.989 | locus YBR231C, strain swc5, active compounds read low 1 | locus YBR279W, strain paf1, active compounds read low 1.02 | locus YCL011C, strain gbp2, active compounds read low 1.01 | locus YCL016C, strain dcc1, active compounds read low 1.01 | locus YCL029C, strain bik1, active compounds read low 0.96 | locus YCL061C, strain MRC1, active compounds read low 1.01 | locus YCL069W, strain vba3, active compounds read low 1 | locus YCR088W, strain abp1, active compounds read low 1 | locus YDL005C, strain med2, active compounds read low 1.02 | locus YDL035C, strain GPR1, active compounds read low 0.947 | locus YDL040C, strain nat1, active compounds read low 1.01 | locus YDL074C, strain BRE1, active compounds read low 0.797 | locus YDL101C, strain DUN1, active compounds read low 0.945 | locus YDL134C, strain PPH21, active compounds read low 0.987 | locus YDL185W, strain tfp1, active compounds read low 0.927 | locus YDL192W, strain arf1, active compounds read low 0.919 | locus YDR001C, strain nth1, active compounds read low 1 | locus YDR069C, strain doa4, active compounds read low 1 | locus YDR101C, strain arx1, active compounds read low 0.969 | locus YDR137W, strain rgp1, active compounds read low 0.939 | locus YDR150W, strain NUM1, active compounds read low 0.969 | locus YDR159W, strain sac3, active compounds read low 1.02 | locus YDR195W, strain ref2 1.06 | locus YDR297W, strain sur2, active compounds read low 1.01 | locus YDR318W, strain mcm21, active compounds read low 0.971 | locus YDR334W, strain swr1, active compounds read low 1.01 | locus YDR335W, strain msn5, active compounds read low 1.02 | locus YDR388W, active compounds read low 0.977 | locus YDR392W, strain spt3, active compounds read low 0.977 | locus YDR502C, strain sam2, active compounds read low 0.955 | locus YEL003W, strain gim4, active compounds read low 1.01 | locus YEL037C, strain rad23, active compounds read low 1 | locus YEL061C, strain CIN8 (second series), active compounds read low 1.01 | locus YEL061C, strain CIN8, active compounds read low 0.989 | locus YER015W, strain faa2, active compounds read low 1 | locus YER016W, strain bim1, active compounds read low 1.01 | locus YER110C, active compounds read low 0.966 | locus YER111C, strain swi4, active compounds read low 1.02 | locus YER155C, strain BEM2 (second series), active compounds read low 1.03 | locus YER155C, strain BEM2, active compounds read low 1 | locus YER167W, strain BCK2, active compounds read low 0.992 | locus YFR010W, strain ubp6, active compounds read low 1.01 | locus YGL078C, strain dbp3, active compounds read low 0.984 | locus YGL086W, strain mad1, active compounds read low 0.953 | locus YGL167C, strain pmr1, active compounds read low 0.987 | locus YGL173C, strain kem1, active compounds read low 1.01 | locus YGL227W, strain vid30, active compounds read low 1.01 | locus YGL240W, strain doc1, active compounds read low 1.03 | locus YGL248W, strain PDE1, active compounds read low 0.93 | locus YGL253W, strain hxk2, active compounds read low 1.01 | locus YGR078C, strain PAC10, active compounds read low 0.922 | locus YGR135W, strain pre9, active compounds read low 0.978 | locus YGR252W, strain gcn5, active compounds read low 0.921 | locus YHR013C, strain ard1, active compounds read low 1.06 | locus YHR027C, strain rpn1, active compounds read low 1 | locus YHR079C, strain IRE1 (second series), active compounds read low 0.97 | locus YHR094C, strain hxt1, active compounds read low 0.982 | locus YHR129C, strain ARP1, active compounds read low 0.97 | locus YHR142W, strain chs7, active compounds read low 0.995 | locus YHR200W, strain rpn10, active compounds read low 0.963 | locus YIL066C, strain RNR3, active compounds read low 0.965 | locus YIL073C, strain SPO22, active compounds read low 0.846 | locus YIL125W, strain kgd1, active compounds read low 0.984 | locus YIR030C, strain dcg1, active compounds read low 0.98 | locus YJL092W, strain hpr5, active compounds read low 1.01 | locus YJL095W, strain BCK1 (second series), active compounds read low 1.01 | locus YJL095W, strain BCK1, active compounds read low 0.9 | locus YJL115W, strain asf1, active compounds read low 1.02 | locus YJL129C, strain trk1, active compounds read low 0.974 | locus YJL134W, strain LCB3, active compounds read low 0.983 | locus YJL154C, strain vps35, active compounds read low 1.02 | locus YJL164C, strain tpk1, active compounds read low 0.999 | locus YJL166W, strain qcr8, active compounds read low 1.02 | locus YJL168C, strain set2, active compounds read low 0.984
